According to the OligoGym collection:

biological target: ETFB; test: pooled miR-30 sensor sort-seq; sequence = guide strand; conditions: shRNA
Also: reference of the scale not given here.

Sequence | sensor-assay potency score (higher = more potent)
TCAGCTGTCACCACAGCTGGCA | -0.558
TTCTTGGCTTTCATGATGTTGG | -0.962
ACACTGATCACAGAGAGCTTGG | -0.751
TCCACTTTCAACTTGTCCCCCT | -0.169
TGGAGGTCAGGTCCACACCCAG | -1.98
TCGATCTTCTTCTTCTTGGCTT | -0.249
AATCCAGCTGTCATCTGCCCTG | -0.828
TCTGGTTACAGTCATCATCGAT | -0.57
ACAGTCATCATCGATGGCCTGT | -0.63
TCCGTGACCACACCGGTCCTGT | -1.31
TCGGTCTGCACCCATGGCCAGG | -1.71
TTGATCACCTCGATCTTCTTCT | 0.521
TCGTCTCCTGGCACTGTGCAGG | -1.37
TTCTCCTTCTCTGCCAGCTTGG | -1.27
TTGGGCAGCGTGGCGTAGCGGG | -1.13
ATCACCTCGATCTTCTTCTTCT | -0.543
TTCTTCTTGGCTTTCATGATGT | -0.521
TCTCCTTGAGCCGCACAGCCTC | -1.05
AAGCGTTCTGCTTCTGCTGGGG | -0.0454
TCCCGCTCCACTTTCAACTTGT | -0.247
TTCATGGAGTGCTTCACACCAT | 0.145
AAGAAATCCAGCTGTCATCTGC | 0.386

biological target: ETS1; test: as above; conditions: shRNA

Sequence | sensor-assay potency score (higher = more potent)
TTTTCCGTCTTGATGATGGTGA | -0.268
TATGCTTTCAAAAGAGTCCTGG | 0.343
TTGTTTGATAGCAAAGTAGTCA | -0.385
TAGTCCTCTGAGTCGAAGCTGT | -0.809
TTGATATGGTTTCACATCCTCT | -1.06
TAGCAAAGTAGTCATTCTGCAA | -0.233
TTTCACATCCTCTTTCTGCAGG | -0.259
TGAAAGTAGCTTTTAATGCTTG | -0.0896
ATCTGCACATTCCATATCCGGG | -1.42
ATAGCTAATGAAGTAATCCGAG | -0.147
TTTTGTCGTAATAGTAGCGTAG | -0.397
TAGCTAATGAAGTAATCCGAGG | -1.48
TTTATCAGTGAGTAATTCCAGA | -0.449
TTCTTTAGTGAAACCACTGAAA | -0.218
TGAGACATCATTTCTTTGCTGC | 0.679
TTCTGCAAGGTGTCTGTCTGGA | 0.532
TTCTTGTTTGATAGCAAAGTAG | -1.22
TAACTTGATATGGTTTCACATC | -1.41
